Screens deposited in PubChem by National Center for Advancing Translational Sciences (NCATS).
HEK cytotox = kills HEK 293 cells; 94,000 compounds, 6.6% hits; AID 1345083; Potency, µM (top dose mostly 115 µM), inactives show top-dose activity change, negative = cytotoxicity, most hits filed as inhibitors; HEK 293 viability, ATP luminescence (CellTiter-Glo), 48-72 h; also: nearly all actives have a fitted effect of over 60% in size
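Pintool-delivered compounds were incubated with HEK 293 cells (250 cells/well) at 37 degree Celsius for 48 or 72 hr. ATP-dependent luminescence (CellTiter-Glo) then reported remaining viable cells.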
hNpr1 antagonist = antagonists of human natriuretic peptide receptor Npr1; HEK293 hNpr1 GloSensor cGMP, ANP-stimulated luminescence; Potency, µM (series often up to 46.3 µM), for inactives: top-dose activity change, negative = inhibition, actives largely listed as inhibitors; 76,000 compounds, 1.6% hits; calls by dose curve; also: nearly all actives have a fitted effect of over 60% in size
Target sequence (P16066 whole entry, looked up): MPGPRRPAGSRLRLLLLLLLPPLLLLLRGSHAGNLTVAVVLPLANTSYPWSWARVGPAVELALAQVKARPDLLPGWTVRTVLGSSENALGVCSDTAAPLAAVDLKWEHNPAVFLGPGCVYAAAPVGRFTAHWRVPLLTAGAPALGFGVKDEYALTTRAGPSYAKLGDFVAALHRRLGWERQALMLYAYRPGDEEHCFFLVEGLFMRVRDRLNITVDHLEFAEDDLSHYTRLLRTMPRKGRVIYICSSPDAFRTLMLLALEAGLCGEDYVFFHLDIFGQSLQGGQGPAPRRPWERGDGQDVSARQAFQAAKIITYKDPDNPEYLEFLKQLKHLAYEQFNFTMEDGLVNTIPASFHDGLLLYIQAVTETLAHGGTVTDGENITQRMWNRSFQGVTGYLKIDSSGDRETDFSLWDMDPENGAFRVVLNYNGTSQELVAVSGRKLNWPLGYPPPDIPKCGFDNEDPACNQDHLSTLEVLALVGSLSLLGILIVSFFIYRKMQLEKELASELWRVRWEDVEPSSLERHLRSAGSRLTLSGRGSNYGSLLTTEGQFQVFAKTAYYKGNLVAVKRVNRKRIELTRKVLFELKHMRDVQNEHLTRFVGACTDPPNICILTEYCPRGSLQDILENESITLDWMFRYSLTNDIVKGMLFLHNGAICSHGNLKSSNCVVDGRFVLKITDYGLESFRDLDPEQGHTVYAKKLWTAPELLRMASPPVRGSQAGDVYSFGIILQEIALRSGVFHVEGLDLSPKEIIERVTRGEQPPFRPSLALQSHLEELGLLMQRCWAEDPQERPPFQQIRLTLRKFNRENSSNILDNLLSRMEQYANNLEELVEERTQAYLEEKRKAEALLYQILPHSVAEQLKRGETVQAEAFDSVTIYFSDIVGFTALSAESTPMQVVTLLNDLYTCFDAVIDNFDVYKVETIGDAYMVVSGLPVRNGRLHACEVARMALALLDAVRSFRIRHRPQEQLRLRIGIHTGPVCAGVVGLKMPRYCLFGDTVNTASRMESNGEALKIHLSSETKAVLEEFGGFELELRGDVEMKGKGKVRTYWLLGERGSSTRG
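HEK293 cells stably expressing human Npr1 and cGMP GloSensor pGS-40F, loaded 2 h with 2% GloSensor reagent, given compound 30 min at room temperature. Luminescence read before and 20 min after 0.1 nM hNppA.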
FLuc inh = blocks purified firefly luciferase enzyme activity; purified P. pyralis luciferase, luminescence, biochemical; Potency, µM (doses to about 115 µM), hits mostly inhibitors; 76,000 compounds, 2.5% hits; also: nearly all actives have a fitted effect of over 65% in size
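Purified 10nM P. pyralis luciferase with 10uM D-luciferin and 10uM ATP in 50mM Tris acetate pH 7.5, 10mM Mg acetate, 0.01% Tween-20, 0.05% BSA. qHTS titration; luminescence read by CCD imager.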
3T3 cytotox = NIH 3T3 cell cytotoxicity. NIH 3T3 viability, CellTiter-Glo ATP luminescence, 48-72 h. Potency, µM (titrated, usually from 96.7 µM), without a hit: at the highest dose activity change, negative = cytotoxicity, hits mostly inhibitors. 94,000 compounds, 4.3% hits. AID 1345082; also: nearly all actives have a fitted effect of over 55% in size
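First NIH 3T3 cells are plated at 400 cells/well; next compound is pinned in; then plates incubate 48 or 72 hr at 37 °C; finally CellTiter-Glo is added and luminescence read after 10 min.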
* marks the source's active call; other numbers are inactive results; i = inactive; ? = inconclusive; . = no result shown; [ ] = another dose, or the depositor's remark. An excerpt weighted towards active compounds, which were near 11% of everything screened. Unless noted, calls follow the shape of the dose curve; as a rule, active = well fitted curve in the direction sought with a large enough effect; inconclusive = small, poorly fitted or top-dose-only effect, or another doubt; inactive = no such curve, though single readings can be large; an effect the other way counts as inactive or inconclusive. % is scaled to controls: 0 for no effect and ±100 for the full control effect; potency is read from the fitted curve at half-maximal effect.

SMILES	HEK cytotox	hNpr1 antagonist	FLuc inh	3T3 cytotox
CC[C@H]1CN(S(=O)(=O)c2c(C)noc2C)CC[C@H]1CC(=O)NCc1ccc(F)cc1	?	-15.3%	i	-10.2%
COC[C@H]1NC(=O)CC[C@H]1C(=O)NCc1cc(F)cc(F)c1	-2.0%	.	.	-15.3%
Cc1ncsc1C(=O)N1CCC2(CC1)OC(=O)N(Cc1cccnc1)C2(C)c1ccccc1 (stereo unspecified)	i	4.3%	i	22.4µM*
Cc1ccncc1-c1c(C)nn2c1N(C(=O)c1cccc(Cl)c1)CCC2	-24.7%[172 µM]	-0.4%[70.6 µM]	i	?
CCc1ccccc1CN1CCCC12Cc1ccccc1CNC2=O (stereo unspecified)	79.4µM*	.	.	?
O=C(Cc1cccc(F)c1)N1CCC(Cc2nncn2CC2CC2)C1 (stereo unspecified)	-1.2%	.	.	?
COc1ccc(Nc2ccnc(N3CCN(C(=O)c4cccc(Cl)c4)CC3)n2)cc1	28.2µM*	.	.	28.2µM*
Cc1cc(C(=O)N2C[C@@H](CO)[C@H](c3ccncc3)C2)c(C)o1	i	0.3%	i	-11.0%
CN1C(=O)C(CC(=O)N2CCN(Cc3cccc(Cl)c3)CC2)=C2CCCCC21 (stereo unspecified)	?	-0.5%	i	-27.6%
CCOC(=O)C1CCN(C(=O)c2ccc3nc(-c4ccncc4)oc3c2)CC1	-27.4%	.	.	-26.8%
O=C(NCC(F)F)c1ccc2nnc(C3CCOCC3)n2c1	-5.0%[172 µM]	.	.	-20.5%[138 µM]
O=c1[nH]c(C2CCCN(CC3CCCC3)C2)nc2ccc(F)cc12 (stereo unspecified)	31.6µM*	0.3%	i	39.8µM*
Cc1cc(C)c(CNC(=O)c2nc(-c3cncnc3)cc3c2ccn3C(C)C)c(=O)[nH]1	?	5.3%[70.6 µM]	i	?
Cc1ccc(C(=O)N2CC(Oc3ccc(F)cc3F)C2)cc1	-11.6%	.	.	-19.8%
c1ccc(Oc2ccc(Nc3cnc4ccc(N5CCOCC5)nn34)cc2)cc1	?	?	i	44.7µM*
Cc1ccc(Nc2ccnc(N3CCCC3C(=O)NCCc3ccccc3)n2)cc1 (stereo unspecified)	?	.	.	-38.3%
O=C(C1CCCN([S+](=O)([O-])c2cccc(C(F)(F)F)c2)C1)N1CCC(c2nc3ncccc3[nH]2)C1 (stereo unspecified)	?	.	.	-27.1%
Oc1ccccc1-c1cc(C2=CCOCC2)c2cncn2c1	100µM*	-2.0%[70.6 µM]	i	63.1µM*
Cc1ccc(CNC(=O)c2ccc3c(c2)CN(CC2=Cc4ccccc4OC2)CCO3)cc1	28.2µM*	?	i	?
COc1ccc2nc3n(c2c1)[C@@H](CNS(=O)(=O)c1ccc(F)cc1)COC3	-29.5%[172 µM]	0.1%[70.6 µM]	i	?
COc1cccc(-c2cnc([C@@H]3COCCN3Cc3cnc4ccccc4c3)[nH]2)c1	100µM*	-28.1%[70.6 µM]	i	-21.7%[138 µM]
Oc1ccc(-c2nc(C3CC3)nc3c2CCN(Cc2ccccc2C(F)(F)F)CC3)cc1	31.6µM*	-0.2%	i	31.6µM*
Cc1ccccc1CN1CCc2nc(N3CCN(C)CC3)[nH]c(=O)c2CC1	3.9%	2.1%	i	i
NC(=O)c1ccc(NC(=O)c2cc3n(n2)CC(c2ccc(Br)cc2)OC3)cc1 (stereo unspecified)	35.5µM*	?	i	?
Fc1ccc(-c2noc([C@@H]3Cc4nc[nH]c4CN3Cc3ccccc3)n2)cc1Cl	70.8µM*	-26.4%[70.6 µM]	i	70.8µM*
SMILES	HEK cytotox	hNpr1 antagonist	FLuc inh	3T3 cytotox
COc1ccc(Nc2ccnc(N3CC4CCC(C3)N4CC(F)(F)F)n2)cc1	31.6µM*	.	.	39.8µM*
O=C(Cc1ccccn1)NC1CCN(c2nccc(Nc3ccccc3F)n2)CC1	-22.0%	.	.	?
CN1CCN(c2ccc3ncc(Nc4ccc(Cl)c(C(F)(F)F)c4)n3n2)CC1	79.4µM*	?	i	?
C=CCNC(=O)[C@@H]1Cc2cn(CC3CC3)c3cccc(c23)[C@H](CC(C)C)N1	50.1µM*	-16.3%[70.6 µM]	i	?
CCN1CCN(C(=O)CC2CCCN(c3cnn(CC)c(=O)c3)C2)CC1 (stereo unspecified)	8.7%	9.2%	i	i
Cc1ccccc1N(C)C1CN(Cc2ccc(C(F)(F)F)cc2)C1	100µM*	.	.	?
Cc1noc(C)c1[S+](=O)([O-])NCCNC(=O)c1ccc(-c2cccc(C(F)(F)F)c2)cc1	?	.	.	35.5µM*
COc1ccc(S(=O)(=O)NC[C@H]2COCc3nc4ccc(C)cc4n32)cc1	?	?	i	89.1µM*
COCCNC(=O)c1cc(-c2ccccc2F)cc2c1OCCN2Cc1cccnc1	?	-17.8%[70.6 µM]	i	89.1µM*
CCCN1CCN(C(=O)c2c(OCC3CC3)cc(=O)n3c2CCOCC3)CC1	-16.4%	.	.	-7.9%
Cc1ccc(NC(=O)c2cc3n(n2)CC(c2ccc4c(c2)OCO4)OC3)cc1F (stereo unspecified)	39.8µM*	?	i	-25.6%
O=C(NC1CCN(C(=O)c2ccc(-c3cncnc3)cc2)CC1)C1CCCC1	-13.7%	.	.	-19.2%
COc1cccc(-c2ccc(C(=O)NCCNC(=O)c3ccc4c(c3)OCO4)cc2)c1	79.4µM*	.	.	-26.7%
COc1ccc(-n2cc(CN3CCCC(O)C3)c(-c3cccc(F)c3)n2)cc1 (stereo unspecified)	?	0.2%	28.2µM*	?
Cc1ccc(C(=O)N(C)Cc2ccc(-c3ccccc3)cc2)cc1	89.1µM*	-12.2%[70.6 µM]	i	?
COc1ccc(-c2cc(N3CCC(NC(=O)c4ccc(Cl)cc4)CC3)n[nH]2)cc1	44.7µM*	?	i	?
O=C(CC(c1cccc([N+](=O)[O-])c1)c1c[nH]c2ccccc12)NCc1ccccc1 (stereo unspecified)	?	-13.7%	i	?
Cc1cccc(-c2nocc2CCC(=O)NC2CCN(Cc3ccccc3)CC2)c1	?	-18.9%	31.6µM*	?
C[C@H]1[C@@H]2[C@@H](O)C([C@H](C)C(=O)NC3CCCC3)CC[C@@]2(C)CC[C@@H]1NC(=O)c1ccncc1 (stereo partly specified)	1.6%	-0.3%	i	-18.4%
COc1ccc(-c2cc(N3CCCN(C(=O)C4CCCC4)CC3)n[nH]2)cc1	?	-0.4%	?	-18.2%
O=C(NC1CC1)[C@@H]1CCCN1c1nccc(Nc2ccccc2Cl)n1	?	.	.	-6.0%
c1ccc(COc2ccccc2CN2CCC3(CCNCC3)C2)cc1	28.2µM*	-1.3%	i	22.4µM*
CCCC(O)CN1CCC(=O)N(CC2CC2)Cc2ccccc21 (stereo unspecified)	?	.	.	-21.1%
Cc1cc(C)c(CNC(=O)c2nc(-c3cccc(O)c3)cc3c2ccn3C)c(=O)[nH]1	?	-3.4%[70.6 µM]	i	25.1µM*
O=C(c1cccs1)N1CCCn2cc(-c3ccc4c(c3)OCO4)nc21	?	3.5%	39.8µM*	i
CCOC(=O)CN1C(=O)CCN(C(=O)c2ccc(F)cc2)CC(OC)c2ccccc21 (stereo unspecified)	?	.	.	-12.0%[46.1 µM]
COc1ccc(-c2cc(N3CCC(NC(=O)Cc4ccc(Cl)cc4)CC3)n[nH]2)cc1	?	-25.1%	i	?
